The record followed here is PMC7862700, “An all-to-all approach to the identification of sequence-specific readers for epigenetic DNA modifications on cytosine”.

What all share (test): DAPPL (digital affinity profiling via proximity ligation, sequencing); 10 mM Tris-HCl pH 7.5, 50 mM NaCl, 1 mM DTT, 4% glycerol, room temperature, 30 min; GST-TFs on glutathione beads, 16-mer random dsDNA library, 0.1% formaldehyde crosslink after washing; high values mean tight binding
Holding throughout (conditions): protein: recombinant; tags: N-terminal GST; dsDNA, one strand shown

One experiment concerns the target T1, FLI1 (Homo sapiens, UniProt Q01543 1-452).
T1 sequence: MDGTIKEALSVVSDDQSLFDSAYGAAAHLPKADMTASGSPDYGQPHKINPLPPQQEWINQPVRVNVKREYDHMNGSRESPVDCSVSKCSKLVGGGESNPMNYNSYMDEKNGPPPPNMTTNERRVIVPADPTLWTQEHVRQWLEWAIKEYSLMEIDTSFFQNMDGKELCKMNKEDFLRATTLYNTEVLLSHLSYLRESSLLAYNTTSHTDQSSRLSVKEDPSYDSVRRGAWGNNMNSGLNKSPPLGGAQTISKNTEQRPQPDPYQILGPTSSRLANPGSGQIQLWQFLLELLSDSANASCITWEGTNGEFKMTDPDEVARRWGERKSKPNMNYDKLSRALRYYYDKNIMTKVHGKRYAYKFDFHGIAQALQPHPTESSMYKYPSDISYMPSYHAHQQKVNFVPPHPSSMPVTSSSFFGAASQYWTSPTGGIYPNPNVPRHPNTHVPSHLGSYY
The method in brief:
(§1)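 Each value of binding signal is a hexamer's read frequency for a factor divided by the same hexamer's frequency in the tag-only sample. Barcoded, bead-captured GST fusions of human transcription factors made in yeast were pooled with that sample and incubated with 200 nmole of a random double-stranded 16-mer DNA library in Tris/NaCl/DTT/glycerol buffer at room temperature for 30 min. Washing, 0.1% formaldehyde crosslinking, proximity ligation, PCR and Illumina NextSeq500 sequencing followed.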

Another experiment has as its target T2, ELK1 (Homo sapiens, UniProt P19419 1-428).
T2 sequence: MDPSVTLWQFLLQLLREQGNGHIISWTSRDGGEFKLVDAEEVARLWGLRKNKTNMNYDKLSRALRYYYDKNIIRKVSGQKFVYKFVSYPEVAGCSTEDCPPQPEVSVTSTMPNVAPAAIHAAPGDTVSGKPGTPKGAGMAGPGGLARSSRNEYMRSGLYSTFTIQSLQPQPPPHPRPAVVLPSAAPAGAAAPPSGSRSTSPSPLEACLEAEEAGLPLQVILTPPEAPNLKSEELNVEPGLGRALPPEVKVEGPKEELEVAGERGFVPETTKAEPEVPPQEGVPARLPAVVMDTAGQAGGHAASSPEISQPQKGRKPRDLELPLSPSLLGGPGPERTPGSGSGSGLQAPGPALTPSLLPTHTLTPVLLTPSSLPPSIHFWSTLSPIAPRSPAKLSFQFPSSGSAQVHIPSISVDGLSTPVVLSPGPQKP
The method in brief:
as §1

The target of another experiment is T3, GABPA (Homo sapiens, UniProt Q06546 1-454).
T3 sequence: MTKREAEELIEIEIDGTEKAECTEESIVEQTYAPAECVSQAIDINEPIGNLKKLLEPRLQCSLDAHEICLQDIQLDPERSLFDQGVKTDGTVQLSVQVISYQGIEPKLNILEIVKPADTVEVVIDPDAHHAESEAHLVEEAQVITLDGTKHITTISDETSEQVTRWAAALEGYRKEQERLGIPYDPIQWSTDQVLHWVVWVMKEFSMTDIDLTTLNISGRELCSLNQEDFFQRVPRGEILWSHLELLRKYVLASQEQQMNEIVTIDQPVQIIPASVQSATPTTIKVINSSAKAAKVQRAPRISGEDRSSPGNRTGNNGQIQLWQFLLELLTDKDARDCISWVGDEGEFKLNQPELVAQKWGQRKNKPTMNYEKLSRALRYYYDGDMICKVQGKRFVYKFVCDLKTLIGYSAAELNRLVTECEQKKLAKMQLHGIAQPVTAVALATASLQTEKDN
Put shortly:
as §1

The target in another experiment is T4, ERG (Homo sapiens, UniProt P11308 1-479).
T4 sequence: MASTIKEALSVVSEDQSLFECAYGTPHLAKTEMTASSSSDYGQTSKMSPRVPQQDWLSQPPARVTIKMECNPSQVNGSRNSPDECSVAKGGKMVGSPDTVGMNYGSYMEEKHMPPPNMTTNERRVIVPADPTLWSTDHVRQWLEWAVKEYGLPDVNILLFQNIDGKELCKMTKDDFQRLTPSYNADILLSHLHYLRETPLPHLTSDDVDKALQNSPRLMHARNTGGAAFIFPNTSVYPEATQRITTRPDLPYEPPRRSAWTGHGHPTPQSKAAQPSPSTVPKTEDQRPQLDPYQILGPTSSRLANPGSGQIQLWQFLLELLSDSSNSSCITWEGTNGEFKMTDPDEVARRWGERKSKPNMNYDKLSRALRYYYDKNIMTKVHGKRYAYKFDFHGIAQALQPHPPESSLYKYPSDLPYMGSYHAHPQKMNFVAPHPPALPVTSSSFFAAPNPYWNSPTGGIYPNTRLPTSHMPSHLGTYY
The method in brief:
as §1

The target in a further experiment is ELF1 (Homo sapiens, UniProt P32519 1-619). Put shortly: as §1
Sequence of ELF1 (P32519 whole entry): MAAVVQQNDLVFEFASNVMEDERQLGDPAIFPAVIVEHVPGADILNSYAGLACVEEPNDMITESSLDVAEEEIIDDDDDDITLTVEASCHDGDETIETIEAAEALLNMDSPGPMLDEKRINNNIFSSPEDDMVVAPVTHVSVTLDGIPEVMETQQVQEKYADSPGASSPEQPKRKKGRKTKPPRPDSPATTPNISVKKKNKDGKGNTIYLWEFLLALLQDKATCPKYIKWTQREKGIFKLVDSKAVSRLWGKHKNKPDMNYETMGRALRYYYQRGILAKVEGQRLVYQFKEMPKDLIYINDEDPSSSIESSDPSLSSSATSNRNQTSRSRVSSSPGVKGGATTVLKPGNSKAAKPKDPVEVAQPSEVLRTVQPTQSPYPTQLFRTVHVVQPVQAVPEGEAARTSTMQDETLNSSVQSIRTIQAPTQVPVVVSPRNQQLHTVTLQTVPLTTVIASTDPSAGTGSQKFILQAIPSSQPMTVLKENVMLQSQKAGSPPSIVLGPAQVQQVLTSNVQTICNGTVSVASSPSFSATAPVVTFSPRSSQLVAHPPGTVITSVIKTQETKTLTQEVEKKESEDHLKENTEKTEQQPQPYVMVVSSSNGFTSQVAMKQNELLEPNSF
A further experiment addresses T5, EHF (Homo sapiens, UniProt Q9NZC4 1-300).
T5 sequence: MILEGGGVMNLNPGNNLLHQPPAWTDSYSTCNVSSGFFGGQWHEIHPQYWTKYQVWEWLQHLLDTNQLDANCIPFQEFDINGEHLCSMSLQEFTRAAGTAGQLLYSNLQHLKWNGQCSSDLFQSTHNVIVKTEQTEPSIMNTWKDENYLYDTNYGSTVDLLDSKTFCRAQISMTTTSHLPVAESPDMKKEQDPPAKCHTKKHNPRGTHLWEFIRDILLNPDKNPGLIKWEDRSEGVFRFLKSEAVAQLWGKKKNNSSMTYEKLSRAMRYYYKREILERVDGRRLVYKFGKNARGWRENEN
The method in brief: as §1

The next experiment deals with SPI1 (Homo sapiens, UniProt P17947 1-270). The method in brief:
as §1

In another experiment the target is SPIB (Homo sapiens, UniProt Q01892 1-262). Put shortly: as §1
Sequence of SPIB (Q01892 whole entry): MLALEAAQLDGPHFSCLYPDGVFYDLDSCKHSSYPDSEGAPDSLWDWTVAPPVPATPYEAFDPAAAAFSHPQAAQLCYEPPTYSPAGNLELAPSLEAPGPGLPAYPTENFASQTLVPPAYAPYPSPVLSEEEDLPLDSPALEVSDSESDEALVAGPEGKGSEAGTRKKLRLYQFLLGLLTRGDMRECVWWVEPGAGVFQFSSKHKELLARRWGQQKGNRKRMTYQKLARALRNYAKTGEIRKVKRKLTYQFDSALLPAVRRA
In another experiment the target is T6, ELK3 (Homo sapiens, UniProt P41970 1-407).
T6 sequence: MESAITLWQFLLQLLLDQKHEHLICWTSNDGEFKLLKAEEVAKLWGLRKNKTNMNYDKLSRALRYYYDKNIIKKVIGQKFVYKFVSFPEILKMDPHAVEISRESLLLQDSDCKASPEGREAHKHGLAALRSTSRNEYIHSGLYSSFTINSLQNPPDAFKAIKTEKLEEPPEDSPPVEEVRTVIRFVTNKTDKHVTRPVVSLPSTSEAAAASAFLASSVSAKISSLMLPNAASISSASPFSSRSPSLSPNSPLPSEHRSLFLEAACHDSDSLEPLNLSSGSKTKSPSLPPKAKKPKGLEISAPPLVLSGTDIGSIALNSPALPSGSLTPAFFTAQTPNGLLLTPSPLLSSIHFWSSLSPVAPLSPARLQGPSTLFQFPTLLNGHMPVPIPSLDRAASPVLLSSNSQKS
The method in brief:
as §1

A further experiment addresses T7, FEV (Homo sapiens, UniProt Q99581 1-238).
T7 sequence: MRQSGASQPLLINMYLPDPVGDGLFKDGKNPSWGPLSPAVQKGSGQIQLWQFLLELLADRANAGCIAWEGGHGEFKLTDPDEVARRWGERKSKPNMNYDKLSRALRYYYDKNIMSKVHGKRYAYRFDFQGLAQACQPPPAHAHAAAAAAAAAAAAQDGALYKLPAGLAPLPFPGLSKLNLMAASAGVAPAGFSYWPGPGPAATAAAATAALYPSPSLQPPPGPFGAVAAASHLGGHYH
Put shortly: as §1

The target of a further experiment is ETV5 (Homo sapiens, UniProt P41161 1-510). The method in brief:
as §1

In a further experiment the target is T8, SPIC (Homo sapiens, UniProt Q8N5J4 1-248).
T8 sequence: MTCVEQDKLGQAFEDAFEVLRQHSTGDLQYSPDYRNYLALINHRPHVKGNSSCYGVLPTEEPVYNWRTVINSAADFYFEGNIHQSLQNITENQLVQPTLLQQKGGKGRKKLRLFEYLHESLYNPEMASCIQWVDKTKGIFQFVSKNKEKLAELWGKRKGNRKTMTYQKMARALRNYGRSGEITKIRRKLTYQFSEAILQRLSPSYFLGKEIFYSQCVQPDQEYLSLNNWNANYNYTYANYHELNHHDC
The method in brief:
as §1

Another experiment addresses ELF4 (Homo sapiens, UniProt Q99607 1-663). Put shortly:
as §1

The next experiment has as its target T9, ELK4 (Homo sapiens, UniProt P28324-2 1-405).
T9 sequence: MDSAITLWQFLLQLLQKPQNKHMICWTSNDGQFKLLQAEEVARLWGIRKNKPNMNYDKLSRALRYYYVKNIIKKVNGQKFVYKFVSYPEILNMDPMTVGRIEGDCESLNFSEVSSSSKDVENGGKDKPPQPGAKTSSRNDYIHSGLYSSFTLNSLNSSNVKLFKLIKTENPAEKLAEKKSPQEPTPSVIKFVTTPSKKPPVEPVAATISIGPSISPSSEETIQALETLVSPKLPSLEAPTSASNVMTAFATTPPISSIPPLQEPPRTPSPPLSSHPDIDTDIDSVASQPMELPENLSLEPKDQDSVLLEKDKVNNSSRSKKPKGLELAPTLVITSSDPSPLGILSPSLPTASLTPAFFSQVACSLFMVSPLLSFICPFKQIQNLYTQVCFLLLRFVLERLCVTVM
The method in brief: as §1

A further experiment deals with T10, ETV2 (Homo sapiens, UniProt O00321 1-342).
T10 sequence: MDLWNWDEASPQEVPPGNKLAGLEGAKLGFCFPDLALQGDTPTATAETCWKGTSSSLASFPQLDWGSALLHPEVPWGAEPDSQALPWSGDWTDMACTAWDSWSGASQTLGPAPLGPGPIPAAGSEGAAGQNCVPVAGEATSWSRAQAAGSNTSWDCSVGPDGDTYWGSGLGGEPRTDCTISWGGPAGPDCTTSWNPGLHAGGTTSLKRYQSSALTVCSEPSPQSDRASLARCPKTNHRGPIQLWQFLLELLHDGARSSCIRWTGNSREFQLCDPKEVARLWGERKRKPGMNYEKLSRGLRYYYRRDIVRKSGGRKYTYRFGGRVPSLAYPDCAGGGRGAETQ
The method in brief:
as §1

The target in the next experiment is T11, ELF3 (Homo sapiens, UniProt P78545 1-371).
T11 sequence: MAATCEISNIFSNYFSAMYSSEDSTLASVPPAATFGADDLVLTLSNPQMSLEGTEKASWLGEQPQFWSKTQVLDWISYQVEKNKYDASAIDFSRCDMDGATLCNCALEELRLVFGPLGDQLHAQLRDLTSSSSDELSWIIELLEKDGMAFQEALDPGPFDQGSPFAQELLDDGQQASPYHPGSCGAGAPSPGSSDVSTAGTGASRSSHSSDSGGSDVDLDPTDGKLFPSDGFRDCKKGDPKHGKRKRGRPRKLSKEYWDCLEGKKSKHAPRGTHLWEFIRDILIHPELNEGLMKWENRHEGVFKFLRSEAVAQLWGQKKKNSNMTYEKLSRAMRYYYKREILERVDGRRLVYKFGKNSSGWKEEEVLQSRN
Put shortly:
as §1

For the next experiment, the target named is CRX (Homo sapiens, UniProt O43186 1-299). Put shortly:
as §1

In another experiment the target is ETV1 (Homo sapiens, UniProt P50549 1-477). Put shortly:
as §1

Sequence of ETV5 (P41161 whole entry): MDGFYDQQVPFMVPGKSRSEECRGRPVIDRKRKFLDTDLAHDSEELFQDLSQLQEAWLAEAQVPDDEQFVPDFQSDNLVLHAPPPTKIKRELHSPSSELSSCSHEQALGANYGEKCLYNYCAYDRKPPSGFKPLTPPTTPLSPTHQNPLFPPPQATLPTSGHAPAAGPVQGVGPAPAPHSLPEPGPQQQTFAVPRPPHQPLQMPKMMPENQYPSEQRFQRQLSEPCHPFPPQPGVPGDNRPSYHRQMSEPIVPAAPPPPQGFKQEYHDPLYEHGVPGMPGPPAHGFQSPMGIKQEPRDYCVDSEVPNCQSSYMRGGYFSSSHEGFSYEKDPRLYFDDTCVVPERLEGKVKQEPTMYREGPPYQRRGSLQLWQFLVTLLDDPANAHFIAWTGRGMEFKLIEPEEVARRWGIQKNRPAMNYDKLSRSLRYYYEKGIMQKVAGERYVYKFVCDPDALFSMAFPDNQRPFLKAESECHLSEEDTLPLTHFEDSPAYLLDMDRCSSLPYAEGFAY
Sequence of ELF4 (Q99607 whole entry): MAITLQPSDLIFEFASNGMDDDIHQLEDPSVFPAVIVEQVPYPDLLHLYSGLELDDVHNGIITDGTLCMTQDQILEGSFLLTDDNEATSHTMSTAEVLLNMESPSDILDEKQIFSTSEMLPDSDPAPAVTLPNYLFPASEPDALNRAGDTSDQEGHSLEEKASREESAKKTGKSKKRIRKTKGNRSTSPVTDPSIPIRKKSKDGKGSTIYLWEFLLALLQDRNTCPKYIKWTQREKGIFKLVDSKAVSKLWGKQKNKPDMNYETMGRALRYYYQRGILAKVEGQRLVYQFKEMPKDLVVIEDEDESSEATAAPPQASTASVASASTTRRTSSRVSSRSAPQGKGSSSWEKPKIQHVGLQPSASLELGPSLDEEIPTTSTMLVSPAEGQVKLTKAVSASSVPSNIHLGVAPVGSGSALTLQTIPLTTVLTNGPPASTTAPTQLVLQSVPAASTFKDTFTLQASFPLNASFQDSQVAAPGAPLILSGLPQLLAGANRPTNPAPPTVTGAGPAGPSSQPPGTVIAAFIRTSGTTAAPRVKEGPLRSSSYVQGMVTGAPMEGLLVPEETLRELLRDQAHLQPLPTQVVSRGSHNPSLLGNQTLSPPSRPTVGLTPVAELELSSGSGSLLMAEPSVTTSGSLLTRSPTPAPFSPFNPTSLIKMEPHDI
Sequence of ETV1 (P50549 whole entry): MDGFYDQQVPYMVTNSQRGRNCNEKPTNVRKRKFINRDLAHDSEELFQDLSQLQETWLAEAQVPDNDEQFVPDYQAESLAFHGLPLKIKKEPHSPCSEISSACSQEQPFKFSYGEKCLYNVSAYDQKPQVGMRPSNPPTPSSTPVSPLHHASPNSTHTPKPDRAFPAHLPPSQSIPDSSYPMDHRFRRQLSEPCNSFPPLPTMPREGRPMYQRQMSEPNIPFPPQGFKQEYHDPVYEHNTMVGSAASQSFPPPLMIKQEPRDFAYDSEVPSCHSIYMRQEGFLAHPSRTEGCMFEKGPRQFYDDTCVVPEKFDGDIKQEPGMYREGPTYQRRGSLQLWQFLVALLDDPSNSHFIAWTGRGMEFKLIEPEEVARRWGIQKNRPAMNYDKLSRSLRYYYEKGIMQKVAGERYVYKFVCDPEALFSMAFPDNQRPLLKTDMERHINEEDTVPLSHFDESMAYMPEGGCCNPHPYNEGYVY
Sequence of CRX (O43186 whole entry): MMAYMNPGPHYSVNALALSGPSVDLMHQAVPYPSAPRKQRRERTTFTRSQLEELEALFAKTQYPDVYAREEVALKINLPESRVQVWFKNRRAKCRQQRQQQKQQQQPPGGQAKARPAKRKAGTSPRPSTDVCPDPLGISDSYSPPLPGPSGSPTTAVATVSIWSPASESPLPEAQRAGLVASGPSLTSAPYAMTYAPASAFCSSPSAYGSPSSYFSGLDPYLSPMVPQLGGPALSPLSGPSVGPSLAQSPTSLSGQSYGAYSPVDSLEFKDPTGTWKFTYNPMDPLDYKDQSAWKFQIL

On to ACCGCC, for which the binding signal is 1.38 fold enrichment (6-mer frequency, TF over GST control) in the experiment with FLI1; 1.23 fold enrichment (6-mer frequency, TF over GST control) in the experiment with ELK1; 1.35 fold enrichment (6-mer frequency, TF over GST control) in the experiment with GABPA; 1.27 fold enrichment (6-mer frequency, TF over GST control) in the experiment with ERG; 1.29 fold enrichment (6-mer frequency, TF over GST control) with ELF1; 1.36 fold enrichment (6-mer frequency, TF over GST control) in the experiment with EHF. The binding signal in the experiment with SPI1 is 1.19 fold enrichment (6-mer frequency, TF over GST control); with SPIB, 1.13 fold enrichment (6-mer frequency, TF over GST control); with ELK3, 1.3 fold enrichment (6-mer frequency, TF over GST control); with FEV it was 1.32 fold enrichment (6-mer frequency, TF over GST control); with ETV5, 1.23 fold enrichment (6-mer frequency, TF over GST control); with SPIC, 1.16 fold enrichment (6-mer frequency, TF over GST control). Moreover, the binding signal with ELF4 was 1.38 fold enrichment (6-mer frequency, TF over GST control); with ELK4, 1.23 fold enrichment (6-mer frequency, TF over GST control); with ETV2, 1.13 fold enrichment (6-mer frequency, TF over GST control); with ELF3 it was 1.33 fold enrichment (6-mer frequency, TF over GST control); with CRX it was 1.01 fold enrichment (6-mer frequency, TF over GST control); with ETV1 it was 1.05 fold enrichment (6-mer frequency, TF over GST control).
Take GTCCCG: the binding signal with FLI1 was 1.29 fold enrichment (6-mer frequency, TF over GST control); with ELK1, 1.2 fold enrichment (6-mer frequency, TF over GST control); with GABPA it was 1.21 fold enrichment (6-mer frequency, TF over GST control); with ERG it was 1.22 fold enrichment (6-mer frequency, TF over GST control); in the experiment with ELF1 it was 1.24 fold enrichment (6-mer frequency, TF over GST control); in the experiment with EHF, 1.2 fold enrichment (6-mer frequency, TF over GST control). Moreover, the binding signal with SPI1 was 1.21 fold enrichment (6-mer frequency, TF over GST control); with SPIB, 1.32 fold enrichment (6-mer frequency, TF over GST control); in the experiment with ELK3, 1.26 fold enrichment (6-mer frequency, TF over GST control); in the experiment with FEV it was 1.24 fold enrichment (6-mer frequency, TF over GST control); with ETV5, 1.19 fold enrichment (6-mer frequency, TF over GST control); with SPIC, 1.23 fold enrichment (6-mer frequency, TF over GST control). Further, the binding signal was 1.17 fold enrichment (6-mer frequency, TF over GST control) in the experiment with ELF4; 1.23 fold enrichment (6-mer frequency, TF over GST control) in the experiment with ELK4; 1.06 fold enrichment (6-mer frequency, TF over GST control) with ETV2; 1.26 fold enrichment (6-mer frequency, TF over GST control) with ELF3; 1.27 fold enrichment (6-mer frequency, TF over GST control) with ETV1.
